Screening results as filed in PubChem.
EP2 modulator: EP2 receptor modulators, cAMP readout, primary screen, cell-based, HTRF cAMP, PGE2 stimulation; Prostaglandin E2 receptor EP2 subtype (Homo sapiens), P43116; EP2-expressing cells, cAMP HTRF FRET, PGE2 co-stimulation; induction, % at 25 µM; hit rate 0.83% among 260,000;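 active = compounds whose cAMP rise, as percent of the full-agonist control response, exceeds 60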;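 note: rat C6 glioma line stably carrying human EP2 under a CMV promoter; the protocol text gives 20 µM as final concentration; 100% = response of wells given 1 µM PGE2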
Target sequence (P43116 whole entry, looked up): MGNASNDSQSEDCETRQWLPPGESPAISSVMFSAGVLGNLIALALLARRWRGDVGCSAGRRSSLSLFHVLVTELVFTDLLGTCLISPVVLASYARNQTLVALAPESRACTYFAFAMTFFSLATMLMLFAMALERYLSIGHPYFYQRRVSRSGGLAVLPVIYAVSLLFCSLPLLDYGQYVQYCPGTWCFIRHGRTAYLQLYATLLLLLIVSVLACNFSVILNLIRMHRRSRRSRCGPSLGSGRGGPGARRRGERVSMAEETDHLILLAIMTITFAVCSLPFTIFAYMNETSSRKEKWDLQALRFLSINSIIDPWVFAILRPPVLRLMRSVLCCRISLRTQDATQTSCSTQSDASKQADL
PGE2 EP2 inh: human EP2 receptor antagonists, primary screen, TR-FRET cAMP, C6 glioma cells; Prostaglandin E2 receptor EP2 subtype (Homo sapiens), P43116; C6 glioma cells expressing human EP2; cells stimulated with saturating PGE2; inhibition, % at 25 µM; hit rate 0.52% among 260,000; AID 1422, 2008;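 active = percent inhibition above 40 after rounding to a whole number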;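 note: rat C6 glioma host cells with rolipram phosphodiesterase inhibitor present; the protocol text gives 20 µM as final concentration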
CHT inh: inhibitors of human choline transporter CHT; High affinity choline transporter 1 (Homo sapiens), Q9GZV3; CHT-expressing cells, membrane potential dye, choline response; stronger effect = lower value; B-score at 10 µM; hit rate 0.86% among 310,000;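 active = B-score over 3 SD under the library average, and starting fluorescence ratio not unusually high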;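 note: choline stimulus applied at its EC90 after an EC20 pre-addition; B-score computed on integrated fluorescence ratio after choline addition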
CHT allo act: CHT positive allosteric modulators, primary screen, cell-based, membrane potential dye, choline EC20. High affinity choline transporter 1 (Homo sapiens), Q9GZV3. CHT-expressing cells; stronger effect = higher value; LV-AA mutant CHT in HEK293 cells. B-score at 10 µM. hit rate 0.49% among 310,000. AID 488977, 2010;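 active = initial fluorescence not abnormally high and integrated response B-score, plate-corrected, over 3 SD above library mean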
* hit, by the source's call; ! = not confirmed by another sample. Most compounds without a hit are left out; they make up all but 2% or so of the library.

Screening O=C(CN1C2CCC1CC(O)(c1ccco1)C2)N1c2ccccc2Sc2ccccc21 (stereo not given) returned EP2 modulator -28.9.
`CC(C)c1ccc(N2C(=O)NC(=O)/C(=C\C=C\c3ccco3)C2=O)cc1` gave EP2 modulator -75.5, PGE2 EP2 inh 100.2*, CHT inh inactive and CHT allo act inactive.
For CC(=O)[O][Hg][c]1ccccc1 the results were EP2 modulator -40.4 and PGE2 EP2 inh 113.1*.
`Cc1cc(C=C2C(=O)NC(=O)NC2=O)cc(C)c1O` gave EP2 modulator -8.2 and PGE2 EP2 inh 11.5.
NC(=O)c1c([N+](=O)[O-])no[n+]1[O-] was read as EP2 modulator -102.4 and PGE2 EP2 inh 119.2*.
Screening Cc1ccc(S(=O)(=O)N[C@@H](CCCCN)C(=O)CCl)cc1 returned EP2 modulator 66.5*, PGE2 EP2 inh 17.1, CHT inh inactive and CHT allo act inactive.
Screening COc1cc(OC)c(OC)cc1CN1CCN(C(=O)COc2ccc(C)cc2)CC1 returned EP2 modulator -17.9 and PGE2 EP2 inh 13.8.
`CC[n+]1c(/C=C/C=C/c2ccc(N(C)C)cc2)sc2ccccc21` gave EP2 modulator -155.0, PGE2 EP2 inh 114.7*, CHT inh inactive and CHT allo act inactive.
Screening C[C@@H]1O[C@H](O[C@H]2C[C@@H](O)[C@]3(CO)[C@@H]4[C@@H](O)C[C@]5(C)[C@@H](C6=CC(=O)OC6)CC[C@@]5(O)[C@H]4CC[C@@]3(O)C2)[C@@H](O)[C@H](O)[C@H]1O returned EP2 modulator 14.3 and PGE2 EP2 inh 42.5*.
`C/C(N[O-])=C(\C)[N+]([O-])=[Rh][Cl].CC(=N\[O-])/C(C)=N/[O-].c1ccc([PH+](c2ccccc2)c2ccccc2)cc1` gave EP2 modulator 26.5 and PGE2 EP2 inh 41.0*.
`CCOC(=O)c1ccc2[nH]c(-c3ccc(S(=O)(=O)F)cc3)cc(=O)c2c1` gave EP2 modulator -13.0, PGE2 EP2 inh 50.6*!, CHT inh inactive and CHT allo act inactive.
Screening Cc1ccc(C2(c3ccc(C)c(O)c3C)CCN(C)CC2)c(C)c1O returned EP2 modulator -44.7 and PGE2 EP2 inh 112.4*.
`N#CC1=C(N)Oc2n[nH]c(-c3ccc4ccccc4c3)c2C1c1ccc(Cl)cc1` (stereo not given) gave EP2 modulator -116.9 and PGE2 EP2 inh 13.6.
`C[CH2][Hg][S]c1ccccc1C(=O)O` gave EP2 modulator -37.8, PGE2 EP2 inh 114.8*, CHT inh inactive and CHT allo act inactive.
NCC(=O)c1ccccc1 was read as EP2 modulator 26.1 and PGE2 EP2 inh 10.3.
`C/C=C(/C)C(=O)O[C@H]1CC[C@@]2(C)[C@@H]3CC[C@H]4[C@]5(O)C[C@H](O)[C@@]6(O)[C@@H](CN7C[C@@H](C)CC[C@H]7[C@@]6(C)O)[C@]5(O)C[C@@]42O[C@]13O` gave EP2 modulator 3.1 and PGE2 EP2 inh 5.7.
Screening Cc1c(O)c(O)cc2c1CC=C1[C@@]2(C)CC[C@@]2(C)C3C[C@](C)(C(=O)O)CC[C@]3(C)CC[C@]12C (stereo not given in full) returned EP2 modulator 4.4 and PGE2 EP2 inh 8.5.
Screening COc1ccccc1/C=C/CN1C2CCC1CC(O)(c1ccc(F)cc1)C2 (stereo not given) returned EP2 modulator -65.3 and PGE2 EP2 inh 8.5.
`CC(Cc1ccc(O)cc1)NCC(O)c1cc(O)cc(O)c1` (stereo not given) gave EP2 modulator 82.4* and PGE2 EP2 inh 7.2.
COc1ccc2c(c1)NC1(CCNCC1)NS2(=O)=O was read as EP2 modulator -24.9 and PGE2 EP2 inh 5.3.
CC[C@]1(OC(=O)CN)C(=O)OCc2c1cc1n(c2=O)Cc2cc3ccccc3nc2-1 was read as EP2 modulator 22.1 and PGE2 EP2 inh 40.7*.
Screening Cc1ccc2[nH]c(=O)c(CN(CCO)C3(c4nnnn4C4CCCC4)CCCCC3)cc2c1 returned EP2 modulator 21.7 and PGE2 EP2 inh 9.0.
Cc1nc(-c2ccc(C)c(C)c2)c(CC(=O)N(C)CCN(C)C)s1 was read as EP2 modulator -1.1 and PGE2 EP2 inh 8.6.
`O=NN1CC2CC(C1)c1cccc(=O)n1C2` (stereo not given) gave EP2 modulator 13.4 and PGE2 EP2 inh 6.6.
Screening CC1=C(O)C(=O)C=C2C1=CC=C1[C@@]2(C)CC[C@@]2(C)[C@@H]3C[C@](C)(C(=O)O)CC[C@]3(C)CC[C@]12C returned EP2 modulator -41.3 and PGE2 EP2 inh 110.0*.
For COc1cc(/C=C2/C(=O)NC(=O)N(C3CCCCC3)C2=O)cc(OC)c1OC the results were EP2 modulator 1.4 and PGE2 EP2 inh 11.7.
For CN(C)C=C1C(=O)N(C2CCCCC2)C(=O)N(C2CCCCC2)C1=O the results were EP2 modulator 21.8, PGE2 EP2 inh 18.3, CHT inh -5.37* and CHT allo act inactive.
Screening CCN1CCN(Cc2ccccc2C#N)CC1 returned EP2 modulator -7.0 and PGE2 EP2 inh 5.8.
`CCOC(=O)c1cccc([P+](=O)O)c1` gave EP2 modulator 4.7, PGE2 EP2 inh 9.2, CHT inh inactive and CHT allo act inactive.
`CCCCCCCCCCCCCCCC[n+]1ccccc1` gave EP2 modulator -43.5 and PGE2 EP2 inh 68.7*.
For Clc1ccc(C[n+]2c(-c3ccccc3)cc(-c3ccccc3)cc2-c2ccccc2)cc1 the results were CHT inh -8.87* and CHT allo act inactive.
CC(=O)OC1CC[C@@]2(C)C(CCC3C2CC[C@]2(C)C(C4=CC(=O)OC4)C(OC(C)=O)CC32O)C1 (stereo not given in full) was read as EP2 modulator -3.6 and PGE2 EP2 inh 10.1.
Screening CNC(C(=O)c1ccccc1)C(OC)c1ccccc1 (stereo not given) returned EP2 modulator 18.4, PGE2 EP2 inh 10.6, CHT inh inactive and CHT allo act inactive.
For CC(=O)O[C@H]1C[C@@H](OC(C)=O)C(C)(C)C2C[C@@H](OC(C)=O)[C@]3(C)C(CC[C@@]4(C)[C@H](c5ccoc5)C[C@H]5O[C@]543)[C@]21C (stereo not given in full) the results were EP2 modulator -15.1 and PGE2 EP2 inh 10.7.
For O.O.[NH-]C1(C(=O)O)CCCC1.[NH-]C1(C(=O)O)CCCC1.[Ni+2] the results were EP2 modulator 26.4 and PGE2 EP2 inh 47.4*.
`O=[N+]([O-])c1ccccc1-c1cc(-c2ccccc2)cc(-c2ccccc2)[n+]1Cc1ccccc1Cl` gave CHT inh -5.28* and CHT allo act inactive.
Screening CN1CCC=CC1/C=C/c1c[nH]c2ccccc12 (stereo not given) returned EP2 modulator -56.6.
Screening COc1ccc(C(=O)O[C@@H]2CC[C@@]3(C)[C@@H]4CC[C@@H]5[C@@]6(O)C[C@@H](O)[C@@]7(O)[C@@H](CN8C[C@H](C)CC[C@H]8[C@]7(C)O)[C@]6(O)C[C@@]53O[C@@]42O)cc1OC returned EP2 modulator 4.0 and PGE2 EP2 inh 45.5*.
O=S(=O)(O)/C(=C\c1ccccc1)c1ccccc1 (tested in a mixture with another compound) was read as EP2 modulator 26.1 and PGE2 EP2 inh 46.0*.
CC(C)OP(=O)(OC(C)C)C(O)c1ccc(Br)cc1 (stereo not given) was read as EP2 modulator 15.8, PGE2 EP2 inh 0.6, CHT inh inactive and CHT allo act inactive.
